The panel holds about 83,000 compounds, 20% with a hit somewhere; the sample as a whole holds those more often.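 Single-concentration screen, 48 h exposure, 96-well plates. Endpoint: percent growth. Below 10 = active.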 A number with no mark means an inactive call. Activity calls are given as the source filed them.
These compounds were tested on COLO 205 colon (assay: NCI-60 one-dose screen, 48 h (100 = growth as untreated, 0 = no growth, -100 = all killed)). Conditions: 10 µM unless noted.

Row | SMILES | growth
1 | O=C(Cc1ccc(F)c(Cl)c1)Nc1cc(C2(C(F)(F)F)CC2)nn1CC1CCCCC1 | -86.2% (active)
2 | O=C(S)CNC(=O)c1ccccc1 | 107%
3 | COc1cc(CCC[P+](c2ccccc2)(c2ccccc2)c2ccccc2)c(OC)c(OC)c1OC | 105%
4 | COc1cc2cc(Oc3ccc(NC(=O)Nc4ccc(Cl)c(C(F)(F)F)c4)cc3)c(C)nc2cc1OCCN1CCOCC1 | -28.3% (active)
5 | Cc1cc2nc3cc(C)c(N)cc3[n+](-c3ccccc3)c2cc1N | 61.1%
6 | CN1CCN(c2ccc(-c3cc4c(Nc5ccc(F)c(Cl)c5)ncnn4c3)cc2)CC1 | 37%
7 | COc1ccc(S(=O)(=O)n2cc(C3OC(c4cc(OC)c(OC)c(OC)c4)=NN3C(C)=O)c3ccccc32)cc1OC (stereo not drawn) | 127%
8 | COc1nc2ccc(C)cc2cc1-c1nc2c(cnn2-c2ccccc2)c(=O)[nH]1 | 86.3%
9 | Cc1cccc2c3c(sc12)C(c1ccc(Cl)cc1)C(C#N)=C(N)O3 (stereo not drawn) | -21.2% (active)
10 | CN(C)c1ccc2nc3ccc(=[N+](C)C)c([N+](=O)[O-])c-3sc2c1 | 20.3%
11 | Cc1ccc(C(=O)N/N=C/c2cccc(Oc3ccccc3)c2)cn1 | 65.2%
12 | Cc1c(C(=O)N[C@@H](Cc2ccccc2)C(=O)C(=O)NCc2ccc(F)cc2)[nH]c2ccccc2c1=O | -42.1% (active)
13 | Cc1c(C(=O)NCCCc2ccccc2)sc2ncc(-c3ccc(Br)cc3)n12 | 113%
14 | COc1ccc(-c2conc2-c2ccccc2)cc1 | -7.37% (active)
15 | Cc1ccccc1C(=O)NN | 110%
16 | CCS(=O)(=O)c1ncnc2nc[nH]c12 | 102%
17 | CCCCC[C@H](O)C/C=C1/C(=O)C=C[C@@H]1C/C=C\CCCC(=O)O | 78%
18 | C=C1CC[C@H](C(C)C)[C@@H]2[C@H]1[C@H]1CC(=C)[C@@H](O)CC[C@@](C)(O)[C@@H]2O1 | 117%
19 | COc1ccc(-c2[nH]c3ccc(OC)cc3c2/C=C(\C#N)S(=O)(=O)c2ccccc2)cc1 | -43.4% (active)

Row | SMILES | growth
20 | COc1ccc(C(=O)n2nc(-c3ccccc3)nc2N)cc1OC | 103%
21 | O=c1ccn(Cc2cn(-c3c4ccccc4nc4ccccc34)nn2)c(=O)[nH]1 | 108%
22 | CC/C=C\C[C@@H](O)C/C=C1/C(=O)C=C[C@H]1C/C=C\CCCC(=O)OC | -58% (active)
23 | CCCCn1c(=O)c(-c2cc(-c3ccc(Cl)cc3)nc(-c3ccc(Cl)cc3)c2)cc2cc(Cl)ccc21 | 109%
24 | Cc1nc2cnc(N)c(C#Cc3cncc(C(=O)Nc4ccc(CN5CCN(C)CC5)c(C(F)(F)F)c4)c3)c2nc1C | -17.5% (active)
25 | O=C1/C(=C/c2ccc(F)cc2)Sc2c(Br)cccc21 | 105%
26 | Cc1ccc(-c2nc(N3CCN(C(=O)c4ccc(OC(F)(F)F)cc4)CC3)c3ccccc3n2)cc1 | 91.1%
27 | CCOC(=O)c1c2c(n(-c3ccc(C#N)cc3)c1-c1ccccc1)C=CCC2 | 87.2%
28 | CCOc1c(B(O)O)cccc1-c1nc2ccc3[nH]ncc3c2c2c1CCCC2 | 48.6%
29 | CCOC(=O)C1=C(N)Oc2c(sc3c(CC)cccc23)C1c1ccc(F)cc1 (stereo not drawn) | 51.1%
30 | CCCCCCn1c(-c2ccc(C(=O)O/N=C(\N)c3ccc4ccccc4c3)cc2)nc(-c2ccccc2)c1-c1ccccc1 | 77.2%
31 | C=C(C)C1CCC2(C)OC2C1 (stereo not drawn) | 142%
32 | Clc1ccc(C(/C=C/c2sc(Cl)nc2Cl)=N/Nc2cc(Cl)cc(Cl)c2)cc1 | 118%
33 | c1ccc2c(-c3nc(-c4c[nH]c5ccncc45)cs3)c[nH]c2c1 | -77.8% (active)
34 | c1ccc(CO[C@H]2CO[C@H]3[C@@H]2OC[C@@H]3Oc2ccc(Nc3ncnc4ccsc34)cc2)cc1 | 71.8%
35 | COc1cc2cc(Oc3ccc(NC(=O)Nc4ccc(Cl)c(Cl)c4)cc3)c(C)nc2cc1OCCN1CCOCC1 | 104%
36 | Cc1nc2ccccc2c(/C=C/c2ccccc2)c1C(=O)/C=C/c1ccc(C(F)(F)F)cc1 | -25.7% (active)
37 | CCOC(=O)c1nc(Nc2ccc(C(C)=O)cc2)sc1C | 106%
38 | CCOC(=O)Nc1ccc(-c2nc(-c3cccc(OCCN4CCOCC4)c3)c(-c3ccnc(Br)c3)[nH]2)cc1 | 48.2%

From PubChem BioAssay (NCI)
